Test results taken from PubChem BioAssay AID1159580 (chemical genetic matrix, 2015).
In all, about 5,500 compounds went through this assay and about 2,000 (36%) were called active. About 18% were inconclusive and are not listed. Rule as the data show it: active = normalized growth mostly below about 0.91 (no sharp cut-off); inconclusive = no clear call, values can overlap the other calls; inactive = mostly above about 0.92. The list shows a part of the results.

Assay: chemical genetic growth profiling, strain panel (AID 1159580);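 also: tested at 20 µM; growth read once vehicle control cultures reached saturation at 30 °C; 1 = growth at the plate median or of vehicle wells; lower values mean less growth of the strain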
Settings: growth OD

Measured: normalized growth

Cc1cc(=O)n2c(-c3ccc(Cl)cc3)csc2n1
inactive: S. cerevisiae deletion strains, locus YAL013W, strain DEP1, active compounds read low 0.975 | S. cerevisiae deletion strains, locus YBR229C, strain ROT2, active compounds read low 0.954 | S. cerevisiae deletion strains, locus YCL061C, strain MRC1, active compounds read low 0.951 | S. cerevisiae deletion strains, locus YDL101C, strain DUN1, active compounds read low 0.936 | S. cerevisiae deletion strains, locus YDR150W, strain NUM1, active compounds read low 0.976 | S. cerevisiae deletion strains, locus YEL061C, strain CIN8, active compounds read low 0.931 | S. cerevisiae deletion strains, locus YGR078C, strain PAC10, active compounds read low 0.96 | S. cerevisiae deletion strains, locus YHR030C, strain SLT2, active compounds read low 0.712 | S. cerevisiae deletion strains, locus YHR087W, strain rtc3, active compounds read low 0.927 | S. cerevisiae deletion strains, locus YJL187C, strain SWE1, active compounds read low 0.965 | S. cerevisiae deletion strains, locus YJR043C, strain POL32, active compounds read low 0.982 | S. cerevisiae deletion strains, locus YJR075W, strain HOC1, active compounds read low 0.956 | S. cerevisiae deletion strains, locus YLR039C, strain RIC1, active compounds read low 0.892 | S. cerevisiae deletion strains, locus YLR058C, strain SHM2 (second series), active compounds read low 0.956 | S. cerevisiae deletion strains, locus YLR085C, strain ARP6, active compounds read low 0.826 | S. cerevisiae deletion strains, locus YLR262C, strain YPT6, active compounds read low 0.916 | S. cerevisiae deletion strains, locus YMR219W, strain ESC1, active compounds read low 0.96 | S. cerevisiae deletion strains, locus YMR263W, strain SAP30, active compounds read low 0.987 | S. cerevisiae deletion strains, locus YNL128W, strain TEP1, active compounds read low 0.972 | S. cerevisiae deletion strains, locus YNL153C, strain GIM3, active compounds read low 0.973 | S. cerevisiae deletion strains, locus YNL298W, strain CLA4 (second series), active compounds read low 0.947 | S. cerevisiae deletion strains, locus YNL322C, strain KRE1, active compounds read low 0.976 | S. cerevisiae deletion strains, locus YNR030W, strain Alg12, active compounds read low 0.943 | S. cerevisiae deletion strains, locus YPL055C, strain LGE1, active compounds read low 0.963 | S. cerevisiae deletion strains, locus YPL241C, strain CIN2, active compounds read low 0.941 | S. cerevisiae deletion strains, locus YPR135W, strain CTF4, active compounds read low 0.764 | S. cerevisiae strains, strain wild type, active compounds read low 0.96
active: S. cerevisiae deletion strains, locus YML094W, strain GIM5, active compounds read low 0.864
